Assay results taken from PubChem BioAssay (NCATS).
Results filed as inconclusive are left out. Calls of active or inactive are those of the source. Calls follow the shape of the dose curve; as a rule, active = well fitted curve in the direction sought with a large enough effect; inconclusive = small, poorly fitted or top-dose-only effect, or another doubt; inactive = no such curve, though single readings can be large; an effect the other way counts as inactive or inconclusive.

Test system: not listed separately
Assay: qHTS of pediatric cancer cell lines to identify multiple opportunities for drug repurposing: Primary screen for LAN-5 cells (AID 1347100); also: potency is read from the fitted curve at half-maximal effect;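 as to activity change, negative = cytotoxic: plate controls were DMSO neutral control for no effect and bortezomib positive control for full effect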
Details: LAN-5 neuroblastoma viability, CellTiter-Glo luminescence, 48 h; series mostly up to 46 µM; activity change, negative = cytotoxic: at the top concentration
Outline: (§1)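 Viability after 48 h compound treatment at 37C, 500-1,000 cells/well, read as ATP luminescence with CellTiter-Glo. Primary screens used 11-point (MIPE, 0.78 nM-46 µM) or 8-point (NPC, 0.59 nM-46 µM) final concentrations; follow-up screens used 11-point dilutions.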

SMILES	activity change, negative = cytotoxic	Potency
CCC(C(=O)O)c1ccc(N2Cc3ccccc3C2=O)cc1 (configuration not stated)	3.8% (inactive)	–
O=C(O)c1c(O)c(-c2ccccc2)nc2ccccc12	-4.38% (inactive)	–
O=C(O)c1ccccc1NCCc1ccccc1	10.2% (inactive)	–
CCOCCOC(=O)/C=C/c1ccc(OC)cc1	19.2% (inactive)	–
Nc1ccccc1N	–	17.2 µM (active)

Test system: not listed separately
Assay: qHTS of pediatric cancer cell lines to identify multiple opportunities for drug repurposing: Primary screen for BT-12 cells (AID 1347101);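 also: plate controls were DMSO for no effect and bortezomib positive control for full effect; nearly all actives have a fitted effect of over 25% in size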
Details: BT-12 viability, CellTiter-Glo luminescence, 48 h; series mostly up to 57.3 µM; activity change, negative = cytotoxic: at the top concentration
Outline: (§2)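 Cells (500-1,000/well) rested 5 h, then received compounds for 48 h; metabolically active cells were measured by CellTiter-Glo luminescence. Final concentrations spanned up to 46 µM (MIPE, 11-point) or 0.59 nM-46 µM (NPC, 8-point) in primary screens, 11-point in follow-ups.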

SMILES	activity change, negative = cytotoxic
CCC(C(=O)O)c1ccc(N2Cc3ccccc3C2=O)cc1 (configuration not stated)	10.4% (inactive)
O=C(O)c1c(O)c(-c2ccccc2)nc2ccccc12	0.961% (inactive)
O=C(O)c1ccccc1NCCc1ccccc1	0.415% (inactive)
CCOCCOC(=O)/C=C/c1ccc(OC)cc1	6.62% (inactive)

Test system: not listed separately
Assay: qHTS of pediatric cancer cell lines to identify multiple opportunities for drug repurposing: Primary screen for Rh18 cells (AID 1347102); also: % is scaled to controls: 0 for no effect and ±100 for the full control effect; nearly all actives have a fitted effect of over 65% in size
Details: Rh18 rhabdomyosarcoma viability, CellTiter-Glo luminescence, 48 h; series mostly up to 46 µM; activity change, negative = cytotoxic: at the top concentration
Outline: as §1

SMILES	activity change, negative = cytotoxic
CCC(C(=O)O)c1ccc(N2Cc3ccccc3C2=O)cc1 (configuration not stated)	4.45% (inactive)
O=C(O)c1c(O)c(-c2ccccc2)nc2ccccc12	-0.674% (inactive)
O=C(O)c1ccccc1NCCc1ccccc1	-0.225% (inactive)
CCOCCOC(=O)/C=C/c1ccc(OC)cc1	3.21% (inactive)

Test system: not listed separately
Assay: qHTS of pediatric cancer cell lines to identify multiple opportunities for drug repurposing: Primary screen for OHS-50 cells (AID 1347103);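 also: plate controls were DMSO neutral control for no effect and bortezomib positive control for full effect; nearly all actives have a fitted effect of over 40% in size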
Details: OHS-50 osteosarcoma viability, CellTiter-Glo luminescence, 48 h; series mostly up to 57.3 µM; activity change, negative = cytotoxic: at the top concentration
Outline: as §2

SMILES	activity change, negative = cytotoxic
CCC(C(=O)O)c1ccc(N2Cc3ccccc3C2=O)cc1 (configuration not stated)	-11.9% (inactive)
O=C(O)c1c(O)c(-c2ccccc2)nc2ccccc12	-13.9% (inactive)
O=C(O)c1ccccc1NCCc1ccccc1	10.1% (inactive)
CCOCCOC(=O)/C=C/c1ccc(OC)cc1	-14.2% (inactive)

Test system: not listed separately
Assay: qHTS of pediatric cancer cell lines to identify multiple opportunities for drug repurposing: Primary screen for RD cells (AID 1347104);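 also: plate controls were DMSO for no effect and bortezomib for full effect; nearly all actives have a fitted effect of over 55% in size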
Details: RD rhabdomyosarcoma viability, CellTiter-Glo luminescence, 48 h; series mostly up to 46 µM; activity change, negative = cytotoxic: at the top concentration
Outline: (§3)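 CRCs from 8- or 11-point titrations (lowest final 0.59 nM NPC, 0.78 nM MIPE). Cell viability: CellTiter-Glo after 48 h incubation, 15 min room-temperature development, luminescence imaging.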

SMILES	activity change, negative = cytotoxic
CCC(C(=O)O)c1ccc(N2Cc3ccccc3C2=O)cc1 (configuration not stated)	1.91% (inactive)
O=C(O)c1c(O)c(-c2ccccc2)nc2ccccc12	-7.4% (inactive)
O=C(O)c1ccccc1NCCc1ccccc1	7.37% (inactive)
CCOCCOC(=O)/C=C/c1ccc(OC)cc1	8.98% (inactive)

Test system: not listed separately
Assay: qHTS of pediatric cancer cell lines to identify multiple opportunities for drug repurposing: Primary screen for MG 63 (6-TG R) cells (AID 1347105); also: % is scaled to controls: 0 for no effect and ±100 for the full control effect; nearly all actives have a fitted effect of over 50% in size
Details: MG 63 (6-TG R) viability, CellTiter-Glo, 48 h; series mostly up to 46 µM; activity change, negative = cytotoxic: at the top concentration
Outline: as §3

SMILES	activity change, negative = cytotoxic
CCC(C(=O)O)c1ccc(N2Cc3ccccc3C2=O)cc1 (configuration not stated)	-2.14% (inactive)
Cc1ccc(N)cc1O	37.4% [at 92.7 µM] (inactive)
O=C(O)c1c(O)c(-c2ccccc2)nc2ccccc12	-16.9% (inactive)
O=C(O)c1ccccc1NCCc1ccccc1	-12.1% (inactive)
CCOCCOC(=O)/C=C/c1ccc(OC)cc1	-7.72% (inactive)
Nc1ccccc1N	-20.2% [at 92.7 µM] (inactive)

Test system: not listed separately
Assay: qHTS of pediatric cancer cell lines to identify multiple opportunities for drug repurposing: Primary screen for control Hh wild type fibroblast cells (AID 1347106);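 also: % is scaled to controls: 0 for no effect and ±100 for the full control effect; a drop in luminescence marks cytotoxicity and a rise apparent proliferation; nearly all actives have a fitted effect of over 55% in size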
Details: Hh wild-type fibroblast viability, CellTiter-Glo luminescence, 48 h; series mostly up to 46 µM; activity change, negative = cytotoxic: at the top concentration
Outline: as §1

SMILES	activity change, negative = cytotoxic
CCC(C(=O)O)c1ccc(N2Cc3ccccc3C2=O)cc1 (configuration not stated)	5.54% (inactive)
Cc1ccc(N)cc1O	29.4% [at 92.7 µM] (inactive)
O=C(O)c1c(O)c(-c2ccccc2)nc2ccccc12	1.98% (inactive)
O=C(O)c1ccccc1NCCc1ccccc1	10.9% (inactive)
CCOCCOC(=O)/C=C/c1ccc(OC)cc1	4.2% (inactive)
Nc1ccccc1N	-5.29% [at 92.7 µM] (inactive)

Test system: not listed separately
Assay: qHTS of pediatric cancer cell lines to identify multiple opportunities for drug repurposing: Primary screen for Rh30 cells (AID 1347107); also: % is scaled to controls: 0 for no effect and ±100 for the full control effect; nearly all actives have a fitted effect of over 75% in size
Details: Rh30 rhabdomyosarcoma viability, CellTiter-Glo luminescence, 48 h; series mostly up to 46 µM; activity change, negative = cytotoxic: at the top concentration
Outline: as §1

SMILES	activity change, negative = cytotoxic
CCC(C(=O)O)c1ccc(N2Cc3ccccc3C2=O)cc1 (configuration not stated)	16.3% (inactive)
O=C(O)c1c(O)c(-c2ccccc2)nc2ccccc12	19.2% (inactive)
O=C(O)c1ccccc1NCCc1ccccc1	16.1% (inactive)
CCOCCOC(=O)/C=C/c1ccc(OC)cc1	12.4% (inactive)

Test system: not listed separately
Assay: qHTS of pediatric cancer cell lines to identify multiple opportunities for drug repurposing: Primary screen for Rh41 cells (AID 1347108);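 also: luminescence drop marks cytotoxic hits; nearly all actives have a fitted effect of over 70% in size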
Details: Rh41 rhabdomyosarcoma viability, CellTiter-Glo luminescence, 48 h; series mostly up to 46 µM; activity change, negative = cytotoxic: at the top concentration
Outline: as §3

SMILES	activity change, negative = cytotoxic
CCC(C(=O)O)c1ccc(N2Cc3ccccc3C2=O)cc1 (configuration not stated)	31.7% (inactive)
O=C(O)c1c(O)c(-c2ccccc2)nc2ccccc12	20.7% (inactive)
O=C(O)c1ccccc1NCCc1ccccc1	14.5% (inactive)
CCOCCOC(=O)/C=C/c1ccc(OC)cc1	16.3% (inactive)

Target: Furin (Homo sapiens) (UniProt P09958)
Assay: Furin counterscreen qHTS for Zika virus inhibitors (AID 1347149); also: nearly all actives have a fitted effect of over 70% in size; also: potency is read from the fitted curve at half-maximal effect;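 as to activity change, negative = inhibition: purified recombinant full-length human furin enzyme at 5 nM; fluorescence gain from furin cutting a BOC-RVRR-AMC peptide substrate over 15 min; top concentration of the series differs between compounds; plate controls were no-inhibitor control for no effect and no-enzyme control for full effect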
Details: furin enzymatic counterscreen, fluorogenic substrate; series mostly up to 114 µM; activity change, negative = inhibition: at the top concentration
Outline: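 Fluorogenic cleavage of BOC-RVRR-AMC (2 microM final, Km ~15 µM) was monitored (ex 340, em 450 nm) at 37C after 15 min RT preincubation of 5 nM furin with compounds in HEPES pH 7.0 buffer with CaCl2 and Triton X-100. Percent inhibition was fitted to a 4-parameter Hill curve.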

Chain of Furin (Homo sapiens) (P09958 whole entry, looked up): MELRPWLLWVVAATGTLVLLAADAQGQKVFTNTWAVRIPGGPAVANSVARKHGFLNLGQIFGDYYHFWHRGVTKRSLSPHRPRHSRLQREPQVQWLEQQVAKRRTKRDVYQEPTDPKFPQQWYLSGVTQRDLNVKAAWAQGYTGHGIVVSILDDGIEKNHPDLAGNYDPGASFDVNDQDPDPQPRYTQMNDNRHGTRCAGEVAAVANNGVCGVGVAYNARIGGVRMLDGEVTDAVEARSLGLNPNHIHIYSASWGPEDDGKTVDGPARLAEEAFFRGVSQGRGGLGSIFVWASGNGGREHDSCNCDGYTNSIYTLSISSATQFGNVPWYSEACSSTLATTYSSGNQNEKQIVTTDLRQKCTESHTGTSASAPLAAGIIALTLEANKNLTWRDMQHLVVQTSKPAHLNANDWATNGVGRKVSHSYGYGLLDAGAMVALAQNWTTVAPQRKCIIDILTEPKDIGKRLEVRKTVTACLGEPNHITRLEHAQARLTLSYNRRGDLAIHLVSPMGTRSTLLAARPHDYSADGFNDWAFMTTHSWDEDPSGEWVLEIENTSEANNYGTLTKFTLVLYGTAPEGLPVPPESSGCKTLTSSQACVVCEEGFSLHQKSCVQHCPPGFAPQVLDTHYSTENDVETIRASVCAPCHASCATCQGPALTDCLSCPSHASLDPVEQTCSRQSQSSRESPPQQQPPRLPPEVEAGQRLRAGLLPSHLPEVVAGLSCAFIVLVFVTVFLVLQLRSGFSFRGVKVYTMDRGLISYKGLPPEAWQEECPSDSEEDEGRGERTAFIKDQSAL

SMILES	Potency	activity change, negative = inhibition
CC(C)c1cccc2c(-c3ccccc3)cc(-c3ccc(-c4ccc(C(=O)O)cc4)[nH]3)nc12	39.3 µM (active)	–
CC1=C(C(=O)OCc2ccccc2)C(c2ccc(-c3ccccc3)cc2)NC(=O)N1CCCCCC(=O)O (configuration not stated)	39.3 µM (active)	–
O=C(Nc1ccc(S(=O)(=O)Nc2nccs2)cc1)C(c1ccccc1)c1ccccc1	–	-9.71% (inactive)
O=C(N/N=C/c1ccc(O)c(O)c1)c1cc2ccccc2cc1O	–	14.4% [at 36.2 µM] (inactive)
O=C(O)/C=C/c1ccc(-c2ccc(O)c(C34CC5CC(CC(C5)C3)C4)c2)cc1	44.1 µM (active)	–
N#CC(c1ccnc(OCc2ccc(CN3CCOCC3)cc2)n1)c1nc2ccccc2s1 (configuration not stated)	–	7.83% (inactive)
CCc1c(-c2ccccc2)c(-c2ccccc2)nn1-c1ccccc1-c1cccc(OCC(=O)O)c1	30.4 µM (active)	–
Nc1ncnc2c([C@@H]3N[C@H](CO)[C@@H](O)[C@H]3O)c[nH]c12	–	-16.2% [at 57.5 µM] (inactive)
CC1(C)CCC(C)(C)c2cc(C3(c4ccc(C(=O)O)cc4)OCCO3)ccc21	–	65.7% (inactive)
COc1ccc(C(=O)n2c(C)c(Cc3cccc(O[C@@H](C)C(=O)O)c3)c3cc(OC(F)(F)F)ccc32)cc1	49.4 µM (active)	–
O=C(O)Cc1ccc2oc(-c3ccc(NC(=O)/C=C/c4ccc(Br)cc4)c(F)c3)nc2c1	55.5 µM (active)	–
